Many of the other results were omitted from the sample, so hits are more common in it than they were.
BLM inh: blocks DNA unwinding by human BLM helicase | hit rate 0.2% among 350,000 | Potency, µM (series often up to 56.1 µM), usual class: inhibitors | P54132 | recombinant BLM DNA unwinding, fluorescence dequenching; further: nearly all actives have a fitted effect of over 35% in size
RECQ1 inh: inhibitors of human RECQ1 DNA helicase. AID 2549. Potency, µM (titrated, usually from 57.3 µM), actives largely listed as inhibitors. hit rate 0.54% among 240,000. P46063. RECQ1 DNA unwinding, red fluorescence kinetic read; further: nearly all actives have a fitted effect of over 30% in size
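RECQ1T1 50 nM; forked duplex (20 bp + 30-nt ss tails) 200 nM, ATP 2 mM final; pH 8.0, 2 mM MgCl2, 2.5 ug/ml poly(dI-dC); 15 min compound preincubation; discontinuous kinetic read over 2 h at RT.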
TDP1 block: inhibitors of human tyrosyl-DNA phosphodiesterase TDP1. Q9NUW8. recombinant TDP1, AlphaScreen DNA substrate cleavage. Potency, µM (titrated, usually from 130 µM), actives largely listed as inhibitors. hit rate 0.28% among 350,000. AID 485290; further: nearly all actives have a fitted effect of over 40% in size
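E. coli-derived human Tdp1, 1 nM final. Cpd preinc 15 min RT; substrate 15 nM final, 5 min RT; AS bead mix 10 ug/ml final, 10 min RT. Signal loss = tyrosine-FITC cleavage. No-enzyme wells = max signal.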
L3MBTL1 inh-1: inhibitors of human L3MBTL1 | AlphaScreen L3MBTL1–H3K9me1 peptide binding | Potency, µM (series often up to 57.1 µM), usual class: inhibitors | hit rate 0.66% among 230,000; further: nearly all actives have a fitted effect of over 60% in size
Target sequence (Q9Y468 whole entry, looked up): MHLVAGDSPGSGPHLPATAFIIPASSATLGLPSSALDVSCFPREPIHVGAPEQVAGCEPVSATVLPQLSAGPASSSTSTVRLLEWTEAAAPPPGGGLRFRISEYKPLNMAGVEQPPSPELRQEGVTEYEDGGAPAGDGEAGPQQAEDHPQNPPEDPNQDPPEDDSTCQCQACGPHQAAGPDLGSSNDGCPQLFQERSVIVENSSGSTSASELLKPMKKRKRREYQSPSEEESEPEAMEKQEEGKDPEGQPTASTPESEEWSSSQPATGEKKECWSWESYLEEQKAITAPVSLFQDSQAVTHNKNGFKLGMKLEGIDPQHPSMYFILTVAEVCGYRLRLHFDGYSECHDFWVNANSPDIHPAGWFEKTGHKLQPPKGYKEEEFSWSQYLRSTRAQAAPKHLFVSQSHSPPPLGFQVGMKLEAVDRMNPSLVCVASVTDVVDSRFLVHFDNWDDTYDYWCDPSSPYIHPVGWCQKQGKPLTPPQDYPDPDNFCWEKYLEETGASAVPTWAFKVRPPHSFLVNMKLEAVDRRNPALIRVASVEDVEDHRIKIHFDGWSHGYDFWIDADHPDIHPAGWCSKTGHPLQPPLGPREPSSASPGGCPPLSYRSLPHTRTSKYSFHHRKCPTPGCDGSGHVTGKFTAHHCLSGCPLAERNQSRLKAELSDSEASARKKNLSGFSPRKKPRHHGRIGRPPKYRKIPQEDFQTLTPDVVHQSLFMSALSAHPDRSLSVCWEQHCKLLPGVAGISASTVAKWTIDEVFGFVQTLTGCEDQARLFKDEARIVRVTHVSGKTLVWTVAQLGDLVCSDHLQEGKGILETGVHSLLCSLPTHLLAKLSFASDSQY
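First, the protein-peptide complex forms for 30 min at room temperature (L3MBTL1 50 nM, biotinylated H3K9me1 peptide 75 nM). Next, compounds are pin-transferred and incubated 30 min. Finally, AlphaScreen beads are added and read after 30 min.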
JMJD2E inh: JMJD2E (human) inhibition | B2RXH2 | JMJD2E catalytic domain, FDH-coupled NADH fluorescence (FDH is formaldehyde dehydrogenase) | Potency, µM (highest dose often 57.1 µM), actives largely listed as inhibitors | hit rate 1.6% among 230,000 | AID 2147; active means well fitted inhibition curve with a large enough effect, not every such curve was filed as active; inconclusive means small, poorly fitted or top-dose-only effect, or another doubt; inactive means no such curve, though single readings can be large or run the other way; further: nearly all actives have a fitted effect of over 50% in size
APE1 inh: APE1 (human) endonuclease inhibition. P27695. Potency, µM (titrated, usually from 65.8 µM), hits mostly inhibitors. AID 2517. recombinant APE1, TAMRA/BHQ-2 abasic DNA cleavage fluorescence. hit rate 0.35% among 350,000; further: nearly all actives have a fitted effect of over 55% in size
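APE1 at 0.75 nM final was preincubated with compound 15 min at room temperature, then 50 nM double-stranded THF abasic-site substrate (5'-TAMRA/3'-BHQ-2) was added. Fluorescence (ex 525/em 598 nm) was read kinetically; third-minus-first read gave activity.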
L3MBTL1 inh-2: blocks human L3MBTL1 methyl-lysine binding. AID 540279. Potency, µM, most hits filed as inhibitors. L3MBTL1 methyl-lysine binding inhibition, biochemical qHTS. shares compounds with L3MBTL1 inh-1. hit rate 91% among 500; further: nearly all actives have a fitted effect of over 70% in size
L3MBTL1 ctr: interferes with AlphaScreen signal in L3MBTL1 counterscreen | shares compounds with L3MBTL1 inh-1 | AlphaScreen counterscreen, signal inhibition | Potency, µM (highest dose often 57.1 µM), most hits filed as inhibitors | 500 tested, under 10 active | AID 602224
Hits are given with their value; . = inactive; ? = inconclusive; / = no result given; [ ] = another dose, or the depositor's remark. Unless noted, the call rests on the fitted dose curve; in most records, active means well fitted curve in the direction sought with a large enough effect; inconclusive means small, poorly fitted or top-dose-only effect, or another doubt; inactive means no such curve, though single readings can be large; an effect the other way counts as inactive or inconclusive.

SMILES | BLM inh | RECQ1 inh | TDP1 block | L3MBTL1 inh-1 | JMJD2E inh | APE1 inh | L3MBTL1 inh-2 | L3MBTL1 ctr
COc1cc2c(cc1OC)CN(Cc1nc3ccsc3c(=O)[nH]1)CC2 | ? | . | / | 25µM | ? | . | 21 | .
Cc1ccc(OCC(=O)N(Cc2ccc(N(C)C)cc2)CC2CCCO2)cc1C (stereo not given) | . | / | . | / | / | / | / | /
COc1ccc(-n2c3c(cc(-c4nc(-c5ccc(Cl)cc5)cs4)c2=O)C(=O)CC(C)(C)C3)cc1 | . | / | . | / | / | / | / | /
CCN1CCc2c(sc(NC(=O)CSc3ccccc3)c2-c2nc3ccccc3s2)C1 | . | / | . | / | / | / | / | /
Cc1ccc(/C=C2\SC(N3CCN(C(c4ccccc4)c4ccccc4)CC3)=NC2=O)o1 | . | . | . | 14µM | . | . | 15 | .
Cc1cc(C(=O)OCC(=O)NC2CCCC2)c2ccccc2n1 | / | / | . | . | / | . | / | /
O=C(Oc1c(CN2CCOCC2)cc(Cl)c2cccnc12)c1ccccc1Cl | . | . | . | 14µM | ? | . | 27 | .
CN(c1ccccc1)c1nc(N)c(C#N)c(CC#N)c1C#N | . | . | . | . | . | . | / | /
Cc1cc(C)cc(N2C(=O)CC(Sc3nnnn3-c3ccccc3)C2=O)c1 (stereo not given) | . | . | . | . | . | . | / | /
Cc1ccc(NC(=O)CCCCCC2NC(=O)NC2C)cc1 (stereo not given) | . | . | . | / | . | . | / | /
C[C@@](Cc1ccccc1)(C(=O)O)N1C(=O)c2ccc(C(=O)O)cc2C1=O | . | . | . | . | / | . | / | /
O=C(c1ccccc1)N1CCC(c2nc(-c3ccc(S(=O)(=O)N4CCOCC4)cc3)no2)CC1 | . | . | . | . | . | . | / | /
Cc1ccccc1Nc1nnc(SCC(=O)NC(=O)NCc2ccco2)s1 | . | . | . | 28.2µM | . | ? | 9.47 | .
O=C(N/N=C/c1cccnc1)/C(=C\c1cccs1)NC(=O)c1ccccc1 | . | . | . | . | . | . | / | /
COc1ccc(CN2COc3ccc4c(-c5ccc(OC)cc5)cc(=O)oc4c3C2)cc1 | . | / | . | / | / | / | / | /
O=S(=O)(NCc1nc2cccnc2n1Cc1ccc(F)cc1)c1ccc(Cl)s1 | . | / | . | / | / | / | / | /
Cc1ccc(-c2cc(C(=O)O)c3cc(Br)ccc3n2)o1 | . | ? | / | 32µM | ? | . | 21 | .
CC#CCN1c2ccccc2[C@]23C[C@@H](C(=O)OC)N(S(=O)(=O)c4ccc(OC)cc4)C2=NC(C(=O)OC)=C(C(=O)OC)[C@H]13 | .[12.4 µM] | .[11.5 µM] | .[12.3 µM] | / | .[11.4 µM] | .[12.4 µM] | / | /
CCOC(=O)c1ccc(NC(=O)c2cc(=O)c3ccc(C)c(C)c3o2)cc1 | . | / | . | / | / | / | / | /
COc1ccc(-c2cc(-c3ccc4c(c3)NC(=O)CO4)nc3c2COc2ccc(F)cc2-3)cc1 | . | / | . | / | / | / | / | /
O=C1NN(c2ccccc2)C(=O)/C1=C/c1ccc(-c2ccc(C(=O)O)cc2)o1 | . | / | / | 13µM | / | . | 3 | ?
CCCN(C(=O)Cn1nc(Cc2cccnc2)c2ccccc2c1=O)c1ccc(C(C)C)cc1 | . | / | . | / | / | / | / | /
CC(=O)c1ccc(NC(=O)CSc2nnc(-c3ccco3)c(-c3ccco3)n2)cc1 | 7.94µM | . | . | 25.1µM | 15.8µM | . | 15 | ?
O=C(Nc1ccccn1)C(=O)Nc1ccccn1 | . | . | . | . | . | . | / | /
COc1cccc(CNC(=O)CN2c3cccc4cccc(c34)S2(=O)=O)c1 | / | / | / | 31.6µM | / | ? | 26.7 | .
SMILES | BLM inh | RECQ1 inh | TDP1 block | L3MBTL1 inh-1 | JMJD2E inh | APE1 inh | L3MBTL1 inh-2 | L3MBTL1 ctr
CC1(C)Cc2c(c(-c3ccccc3)[nH]c(=O)c2C#N)CS1 | . | . | . | / | . | . | / | /
COc1ccc(NC(=O)Cn2ncc(Cl)c(Cl)c2=O)cc1S(=O)(=O)N1CCOCC1 | . | ? | . | 14µM | . | ? | 12 | .
O=C(Nc1ccc(S(=O)(=O)Nc2ncccn2)cc1)c1ccc2ncsc2c1 | . | . | . | 20µM | 3.2µM | . | ? | .
CC(=O)Nc1ccc(NS(=O)(=O)c2c(C(=O)N3CCC(C)CC3)c(C)n(C)c2C)cc1 | . | / | . | / | / | / | / | /
O=C(CCC1CCCCC1)NCCS(=O)(=O)N1CCN(c2ccccc2)CC1 | / | / | / | . | / | . | / | /
O=C(O)CCc1ccc(-c2cccs2)n1CCC(=O)O | . | . | / | 3.98µM | ? | 14.1µM | 16.8 | .
O=C(CSc1nnc(-c2ccco2)o1)c1ccc[nH]1 | ? | . | . | 28µM | . | . | 19 | .
Oc1c(C(Nc2cccc(C(F)(F)F)c2)c2ccncc2)ccc2cccnc12 (stereo not given) | . | . | . | 22µM | ? | . | 21 | .
c1csc(CNc2ccc(N3CCOCC3)cc2)c1 | / | / | / | / | / | . | / | /
O=C(O)c1cc(-c2ccco2)nc2ccccc12 | . | . | / | 22µM | ? | 25µM | 3 | .
Cc1ccc(-c2ccc(CCC(=O)O)n2CC(=O)O)cc1 | . | . | . | 22.4µM | . | . | 5.32 | .
Cc1ccc(N=Nc2ccc(O)c3ncccc23)cc1 | . | . | . | 40µM | . | . | 17 | ?
NC(=O)c1ccc(NC(=O)COC(=O)/C=C/c2ccc(Br)o2)cc1 | / | / | 5.62µM | 14.1µM | / | . | 6.7 | .
CCc1nc2sc3ccccc3c(=O)c2c(=O)n1Cc1ccco1 | ? | . | ? | 31.6µM | . | ? | 16.8 | .
CCOC(=O)N1CCc2c(sc3c2c(=O)n(CCc2ccccc2)c(=O)n3Cc2cc(C)ccc2C)C1 | . | / | . | / | / | / | / | /
Oc1ccc(C2=Nn3c(nnc3-c3ccco3)SC2)cc1O | ? | . | . | 25µM | . | . | 9.5 | .
